Assay outcomes as filed in PubChem.
Pf Dd2 growth: qHTS Primary assay for Inhibitors of Plasmodium falciparum Dd2 growth in vitro. P. falciparum Dd2 growth, SYBR Green, 72 h. Potency, µM (top dose mostly 28.9 µM), usual class: inhibitors. 120,000 tested, 4.3% active. AID 1347417, 2020; active = well fitted inhibition curve with a large enough effect; note: nearly all actives have a fitted effect of over 65% in size
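Readout: SYBR Green fluorescence, 485 nm excitation, 535 nm emission, after ~16 h lysis at 37C. Before that, Dd2-infected red cells (2.5% hematocrit) grew 72 h with compound, 29 uM top final concentration.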
Numbers stand for hits; i = inactive. The full list was thinned out, with hits kept by preference.

SMILES | Pf Dd2 growth
COCc1cc(C[C@@H]2CC[C@H](O)[C@@H](CNC(=O)C(C)(C)C)O2)no1 | i
COc1ccc(C(CC(=O)NCc2ccccc2)c2c[nH]c3ccccc23)cc1OC (stereo not given) | i
CCC(=O)NCC1c2cc(OC)c(OC)cc2CCN1C(=O)Nc1ccccc1 (stereo not given) | i
COCCN1CCC(CN(CC2CCCO2)C(=O)c2cc(Cl)cn2C)CC1 (stereo not given) | i
CCc1nc2c(c(-c3ccc(Cl)cc3)n1)CCN(Cc1ccc(C(F)(F)F)cc1)CC2 | i
CC(C)Cc1ccc(S(=O)(=O)N2CCCC(Cn3cnc4cccnc43)C2)cc1 (stereo not given) | i
COc1ccc(C(=O)NC2CCN(c3ccc(C)cc3)C2=O)cc1F (stereo not given) | i
COc1ccc(C(=O)N2CCC3(CC2)CC(CO)N(C(=O)c2ccccc2)C3)cc1 (stereo not given) | i
COCCOc1ccc(C(=O)N[C@@H]2CN(C3CCN(C)CC3)CCC[C@H]2O)cc1 | i
COc1ccc(CN2CC3(CCN(S(=O)(=O)Cc4ccccc4F)CC3)C2=O)cc1 | i
CC(C)c1ccc(NC(=O)C(Cc2ccccc2)n2cccc2)cc1 (stereo not given) | i
Cc1ccc(CN2C[C@@H]3C[C@H]2C(=O)N(CC2CC2)c2ccccc2O3)cc1 | 10µM
CC(C)c1ccc(NC(=O)O[C@@H]2CO[C@H]3[C@@H]2OC[C@@H]3NS(=O)(=O)c2cccs2)cc1 | 2.2µM
Cc1nn(C(=O)CCCC(=O)N2CCC(Cc3nncn3C(C)C)CC2)c2ccccc12 | i
COc1ccc(C(=O)N2CCC(Oc3ccc(C(=O)N(C)C)cn3)CC2)cc1 | i
CC(C)(C)CN1CCOC[C@H]1c1ncc(-c2ccc(F)cc2F)[nH]1 | i
Fc1ccc(-c2noc([C@@H]3Cc4nc[nH]c4CN3Cc3ccccc3)n2)cc1Cl | i
COc1ccc(-c2cc(C(F)(F)F)nc(SCC(=O)NCCc3ccccc3)n2)cc1 | i
COCCN1C(=O)c2ccccc2C(C(=O)NCCc2ccccc2)C12CCCC2 (stereo not given) | i
NCCO[C@H]1C[C@@H](O)C12CCN(Cc1ccc(OC(F)F)cc1)CC2 | i
Cc1ccc(C(C)C)c(OCC(=O)NCC2(N(C)C)CCCCC2)c1 | 2.8µM
COC(=O)c1ccc2nc(C[C@@H]3C[C@@H](C(C)C)[C@H](CNC(=O)[C@@H]4CCCC[C@@H]4C(=O)O)C=C3C)[nH]c2c1 | i
Cc1cc(C)c(S(=O)(=O)N2CC(c3nc(-c4ccncc4)no3)C2)c(C)c1 | i
COc1ccc(-c2ccc3c(c2)C(=O)N2C[C@@H](NS(=O)(=O)c4ccc(F)cc4)C[C@H]2C(=O)N3)c(OC)c1 | i
COCCC(=O)NC[C@@H]1C=C(C)[C@H](CC(=O)N(C)Cc2cccnc2)C[C@H]1C(C)C | i
SMILES | Pf Dd2 growth
OC(COc1ccccc1CNCCc1ccccc1)CN1CCSCC1 (stereo not given) | 1.6µM
COCCN1CC(C(=O)N(C)Cc2sccc2C)CCC1=O (stereo not given) | i
O=C(c1nc(-c2cccnc2)c2ccccn12)N1CCN(c2ncccn2)CC1 | i
CNCCNC(=O)C1CCN(c2nc(-c3ccccc3)nc3c2CCC3)CC1 | 13µM
COc1cccc(-c2[nH]ncc2CN)c1 | i
Cc1[nH]c2ccccc2c1C(c1ccccc1)c1ccc(Cl)s1 (stereo not given) | 8.91µM
COCCn1c(=O)n([C@H]2CCCN(S(=O)(=O)c3cn(C)cn3)C2)c2ncccc21 | i
CCOC(=O)C1=C(C)N=C2SC=C(CC(=O)NCCOC)N2C1c1cccc([N+](=O)[O-])c1 (stereo not given) | i
CCN1c2cc(C(=O)NC3CCCC3)ccc2C(=O)N2CCCCCC21 (stereo not given) | i
O=C1Nc2ccccc2CC12CCCN(Cc1ccc(C(F)(F)F)cc1)C2 (stereo not given) | i
COCCO[C@H]1C(=O)N(C2CCN(C(=O)Nc3ccccc3)CC2)[C@H]1c1ccncc1 | i
CCCOC(=O)c1c(NC(=O)c2nc3ncccn3n2)sc(C(N)=O)c1C | i
Cc1noc(-c2ccccc2OC2CCNC2)n1 (stereo not given) | i
Cc1ccc(NC(=O)C(=O)NCC(c2cccnc2)N2CCOCC2)cc1C (stereo not given) | i
CCNC(=O)NCCc1ncc(C)n1CC1CC1 | i
Cc1cc(Oc2c(C(F)(F)F)oc3c(CN4CCC(C)CC4)c(O)ccc3c2=O)cc(C)c1Cl | 0.45µM
CC(=O)c1sccc1-c1cc(NCc2ccccn2)nc2[nH]ccc12 | i
C[C@@H]1C(=O)O[C@H]2[C@H]1CC[C@@]1(C)Cc3sc(NCc4ccccc4)nc3[C@@H](C)[C@H]21 | i
O=c1cc(N2CCOCC2)oc2c(-c3ccc(F)c(Cl)c3)nccc12 | i
C#CCOc1ccc(C(=O)N[C@@H]2CN(Cc3ccc(C(=O)O)cc3)CCC[C@H]2O)cc1 | i
Fc1ccccc1CNC1(Cc2cc(-c3ccccn3)on2)COC1 | i
Cn1nnnc1C1CCCN(C(=O)CCc2ccccc2)C1 (stereo not given) | i
CCCc1noc(-c2ccn3c(CNC(=O)c4ccccc4OC)nnc3c2)n1 | i
COCCc1noc(-c2ccccc2OC2CN(C(=O)C(C)C)C2)n1 | 3.2µM
